Source: PubChem BioAssay
Active and inactive are the calls of the source.

Key:
[1] = E. coli DRC41 culture turbidity changes, primary screen, E. coli filamentation inducer project, strain DRC41, OD650, 48 h (AID 1152);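 further: E. coli MC1000 strain DRC41 lacking acrAB efflux pump and sulA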; conditions: E. coli DRC41 (acrAB sulA), higher = more signal, called active from +8 up or from −8 down
[2] = small-molecule binders of probe aLefty1, primary screen, biochemical, small-molecule microarray, 635/667 nm fluorescence (AID 1153); conditions: higher = more signal;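 further: score merges spot fluorescence with signal-to-noise ratio from the scanned slide images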
[3] = PSAC antagonists in infected red cells, primary screen, cell-based, P. falciparum Indochina, OD700, 1 h (AID 1154); conditions: P. falciparum Indochina infected RBC osmotic lysis, higher = more signal, called active from +8 up or from −8 down
[4] = PSAC antagonists in infected red cells, primary screen, cell-based, P. falciparum Indochina, OD700, 2 h (AID 1155);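 further: lysis reports solute entry through the parasite surface anion channel PSAC; channel blockers reduce lysis of infected cells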; conditions: P. falciparum Indochina infected erythrocytes, osmotic lysis OD700; higher = more signal, called active from +8 up or from −8 down
[5] = osmotic lysis modulators in infected erythrocytes, primary screen, PSAC antagonist project, cell-based, P. falciparum Indochina, OD700, 3 h (AID 1156); conditions: higher = more signal, called active from +8 up or from −8 down
[6] = PSAC antagonists in infected red cells, primary screen, cell-based, P. falciparum Indochina, OD700, 18 h (AID 1157); conditions: P. falciparum Indochina infected erythrocytes, osmotic lysis OD700, 18 h; higher = more signal, called active from +8 up or from −8 down
[7] = modulators of S6 phosphorylation in cells, primary screen, cell-based, A549, cytoblot, luminescence, serum-stimulated (AID 1158); conditions: A549 phospho-S6 cytoblot, 5 h, higher = more signal;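 further: serum-stimulated A549 lung adenocarcinoma cells; signal is phosphorylated S6 detected by cytoblot immunostaining with HRP secondary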
[8] = target: NADPH oxidase 2 (Homo sapiens) (UniProt P04839); assay: NOX2-dependent H2O2 signal modulators, primary screen, NOX inhibitor project, cell-based, HEK293-NOX2, PMA-stimulated, Amplex Red fluorescence (AID 1159); conditions: 45 min, higher = more signal, called active from +8 up or from −8 down; further: test concentration not given here
[9] = target: NADPH oxidase 4 (Homo sapiens) (UniProt Q9NPH5); assay: NOX4-dependent H2O2 signal modulators, primary screen, NOX inhibitor project, cell-based, HEK293-NOX4, tetracycline-induced, Amplex Red fluorescence (AID 1160); conditions: 45 min, higher = more signal, called active from +8 up or from −8 down
[10] = target: NADPH oxidase 5 (Homo sapiens) (UniProt Q96PH1); assay: NOX5-dependent H2O2 signal modulators, primary screen, NOX inhibitor project, cell-based, HEK293-NOX5, Amplex Red fluorescence (AID 1161); conditions: HEK293-NOX5, ionomycin, 45 min, higher = more signal
NADPH oxidase 5 (Homo sapiens), sequence (Q96PH1 whole entry, looked up): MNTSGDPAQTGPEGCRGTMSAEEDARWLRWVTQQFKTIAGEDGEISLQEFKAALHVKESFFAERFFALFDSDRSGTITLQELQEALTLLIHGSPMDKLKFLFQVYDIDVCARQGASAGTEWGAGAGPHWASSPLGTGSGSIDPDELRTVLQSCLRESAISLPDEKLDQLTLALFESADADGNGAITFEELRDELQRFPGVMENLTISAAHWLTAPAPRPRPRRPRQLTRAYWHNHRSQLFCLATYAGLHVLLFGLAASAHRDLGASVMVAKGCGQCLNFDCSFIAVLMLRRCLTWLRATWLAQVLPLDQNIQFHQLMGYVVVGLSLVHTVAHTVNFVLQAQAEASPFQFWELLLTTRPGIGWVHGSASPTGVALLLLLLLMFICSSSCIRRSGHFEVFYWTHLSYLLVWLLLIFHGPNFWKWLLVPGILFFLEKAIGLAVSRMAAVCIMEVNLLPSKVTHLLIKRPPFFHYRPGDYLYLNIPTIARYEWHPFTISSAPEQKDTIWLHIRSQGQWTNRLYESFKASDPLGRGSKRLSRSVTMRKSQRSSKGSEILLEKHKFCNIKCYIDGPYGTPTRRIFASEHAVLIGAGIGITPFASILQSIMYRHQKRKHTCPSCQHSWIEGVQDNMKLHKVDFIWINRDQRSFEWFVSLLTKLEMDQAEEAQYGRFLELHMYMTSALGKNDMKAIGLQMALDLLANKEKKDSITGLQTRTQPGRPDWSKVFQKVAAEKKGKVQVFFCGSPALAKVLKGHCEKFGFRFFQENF

NADPH oxidase 2 (Homo sapiens), sequence (P04839 whole entry, looked up): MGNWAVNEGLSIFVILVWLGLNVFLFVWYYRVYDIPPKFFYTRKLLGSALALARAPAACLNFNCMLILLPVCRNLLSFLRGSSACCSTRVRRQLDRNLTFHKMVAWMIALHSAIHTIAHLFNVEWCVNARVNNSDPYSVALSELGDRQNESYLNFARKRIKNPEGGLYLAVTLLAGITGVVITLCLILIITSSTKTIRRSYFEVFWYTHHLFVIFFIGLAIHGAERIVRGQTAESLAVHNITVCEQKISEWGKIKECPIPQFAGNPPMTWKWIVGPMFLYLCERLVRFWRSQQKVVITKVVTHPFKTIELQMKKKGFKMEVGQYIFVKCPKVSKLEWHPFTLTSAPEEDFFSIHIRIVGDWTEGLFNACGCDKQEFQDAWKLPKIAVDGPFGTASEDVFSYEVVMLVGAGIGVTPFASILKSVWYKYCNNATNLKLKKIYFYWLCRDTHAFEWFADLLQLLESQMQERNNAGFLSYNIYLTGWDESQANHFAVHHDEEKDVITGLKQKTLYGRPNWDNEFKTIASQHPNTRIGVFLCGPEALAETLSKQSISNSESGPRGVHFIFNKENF
NADPH oxidase 4 (Homo sapiens), sequence (Q9NPH5 whole entry, looked up): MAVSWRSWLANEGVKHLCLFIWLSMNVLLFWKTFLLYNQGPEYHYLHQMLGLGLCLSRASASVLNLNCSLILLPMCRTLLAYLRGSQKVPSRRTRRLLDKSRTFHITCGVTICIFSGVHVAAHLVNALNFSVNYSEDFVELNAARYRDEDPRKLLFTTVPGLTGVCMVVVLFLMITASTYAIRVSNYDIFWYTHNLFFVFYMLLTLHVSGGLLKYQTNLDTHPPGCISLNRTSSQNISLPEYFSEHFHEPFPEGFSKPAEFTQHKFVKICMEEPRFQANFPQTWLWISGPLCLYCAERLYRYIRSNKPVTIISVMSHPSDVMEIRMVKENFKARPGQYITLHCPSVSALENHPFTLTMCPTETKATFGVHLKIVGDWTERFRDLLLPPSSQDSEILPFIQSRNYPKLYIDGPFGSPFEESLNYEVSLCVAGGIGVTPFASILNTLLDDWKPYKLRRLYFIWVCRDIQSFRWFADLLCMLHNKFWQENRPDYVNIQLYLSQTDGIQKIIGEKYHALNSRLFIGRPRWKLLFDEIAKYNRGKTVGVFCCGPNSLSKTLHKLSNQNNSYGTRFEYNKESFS

Compound	z-score [1]	composite z-score [2]	z-score [3]	z-score [4]	z-score [5]	z-score [6]	z-score [7]	z-score [8]	z-score [9]	z-score [10]
COC(=O)[C@H]1[C@@H]2COc3ccccc3[C@H]2N[C@H]1C(=O)OC	0.896 (inactive)	-0.0046	0.262 (inactive)	-0.122 (inactive)	-0.406 (inactive)	-0.21 (inactive)	0.12	-2.88 (inactive)	0.28 (inactive)	-1.9
COC(=O)C1=CC(c2ccc(CO)cc2)=CC(C2CC2)N(Cc2sc3ccccc3c2Cl)C=C1C(=O)OC (stereo not given)	-0.248 (inactive)	0.385	13.7 (active)	0.815 (inactive)	-0.994 (inactive)	-1.07 (inactive)	0.983	-0.872 (inactive)	-0.189 (inactive)	-0.0786
COCCOC(=O)N1C(=O)[C@@]2(c3cc(C#CCCO)ccc31)[C@H](c1ccc(OCCO)cc1)N1[C@H](c3ccccc3)[C@H](c3ccccc3)OC(=O)[C@H]1[C@@H]2C(=O)NC[C@H](O)c1ccccc1	1.04 (inactive)	-0.0054	2.48 (inactive)	1.1 (inactive)	0.68 (inactive)	0.678 (inactive)	0.75	2.04 (inactive)	0.385 (inactive)	0.419
COC(=O)C1=CC(c2ccc(CO)cc2)=CC(c2cccs2)N(Cc2cccc(OC(F)(F)F)c2)C=C1C(=O)OC (stereo not given)	-1.66 (inactive)	0.641	10.9 (active)	1.87 (inactive)	0.615 (inactive)	1.43 (inactive)	-0.264	-1.76 (inactive)	-1.96 (inactive)	-2.87
O=C1c2ccccc2[C@@]2(Cc3ccccc3N(CC(F)(F)F)C2=O)[C@H](c2ccc(CO)cc2)N1C1CCCCC1	0.969 (inactive)	0.062	0.856 (inactive)	0.81 (inactive)	0.0811 (inactive)	0.427 (inactive)	0.0443	0.161 (inactive)	-0.501 (inactive)	0.239
O=C1C2C=CC(C(O)Cc3ccccc3)N(Nc3ccc([N+](=O)[O-])cc3)C2C(=O)N1c1ccccc1 (stereo not given)	-0.458 (inactive)	0.769	3.94 (inactive)	1.61 (inactive)	0.371 (inactive)	0.877 (inactive)	-0.521	-1.1 (inactive)	-2.7 (inactive)	-1.64
C=CCC(OC(C)=O)[C@@H]1[C@@H](N(Cc2ccc(-c3ccccc3)cc2)C(=O)c2ccc(C)cc2)c2cc(OCCCO)ccc2N1C(=O)c1ccc(-c2ccccc2)cc1 (stereo not given in full)	2.2 (inactive)	-0.0583	0.267 (inactive)	-0.576 (inactive)	-1.07 (inactive)	-0.888 (inactive)	1.05	-0.366 (inactive)	0.639 (inactive)	1.05
COCCOC(=O)N1C(=O)[C@@]2(c3cc(C#CCNC(N)=O)ccc31)[C@H](c1ccccc1OCCO)N1[C@H](c3ccccc3)[C@H](c3ccccc3)OC(=O)[C@H]1[C@@H]2C(=O)NC[C@H](O)c1ccccc1	0.369 (inactive)	0.346	2.18 (inactive)	0.758 (inactive)	0.299 (inactive)	0.751 (inactive)	-0.209	1.02 (inactive)	1.17 (inactive)	0.219
C[N+](C)(C)CCCC[C@@H]1NC(=O)[C@H]2C[C@@H](C(=O)NCc3ccc(F)cc3)[C@@H](c3cccc(OCCO)c3)N2C1=O	0.923 (inactive)	-0.0536	2.46 (inactive)	-1.3 (inactive)	-5.77 (inactive)	-2.37 (inactive)	0.123	0.999 (inactive)	0.834 (inactive)	1.53
CO[C@H]1COC(=O)[C@H](CCSC)NC(=O)CC=C[C@@H](C)COC(=O)[C@@H](OCc2ccccc2)C=C[C@@H]1C	-0.332 (inactive)	-0.109	-0.349 (inactive)	0.238 (inactive)	0.04 (inactive)	-0.236 (inactive)	0.182	1.65 (inactive)	-1.43 (inactive)	0.00807
CCN1C(C)=C(C(=O)OC)[C@@H](c2ccccc2)N2C(=O)[C@@]3(C(=O)OC)O[C@@]12[C@@H]1C(=O)CCC[C@@H]13	-0.128 (inactive)	-0.0518	0.732 (inactive)	-0.69 (inactive)	1.56 (inactive)	-1.11 (inactive)	0.641	0.715 (inactive)	1.11 (inactive)	0.25
C[N+](C)(C)CCCCNC(=O)[C@H]1C[C@H]2C(=O)NCC(=O)N2[C@H]1c1cccc(OCCO)c1	-0.184 (inactive)	0.223	2.81 (inactive)	-0.0646 (inactive)	-2.28 (inactive)	-0.0179 (inactive)	0.0455	-1.21 (inactive)	0.0245 (inactive)	0.259
O=C1O[C@H](c2ccccc2)[C@H](c2ccccc2)N2[C@H]1[C@@H](C(=O)NC[C@H](O)c1ccccc1)[C@]1(C(=O)Nc3ccc(C#CC4=CCCCC4)cc31)[C@H]2c1ccc(OCCO)cc1	-0.266 (inactive)	0.0248	3.76 (inactive)	2.55 (inactive)	0.0828 (inactive)	2.26 (inactive)	-0.099	1.13 (inactive)	0.611 (inactive)	1.32
Cc1ccc(S(=O)(=O)c2cc3oc2CC[C@@H](CO)NC(=O)N(C)Cc2cn(nn2)C[C@H](Cc2ccccc2)NC3=O)cc1	3.05 (inactive)	-0.234	28.3 (active)	13.3 (active)	0.208 (inactive)	2.03 (inactive)	0.533	0.644 (inactive)	0.743 (inactive)	0.648
C#CCNC(/C=C/c1ccccc1)CO (stereo not given)	-0.759 (inactive)	-0.252	-0.181 (inactive)	0.36 (inactive)	0.286 (inactive)	0.0834 (inactive)	0.168	-0.867 (inactive)	0.813 (inactive)	-0.548
COc1ccc(NN2C(C(O)c3cc(OC)c(OC)c(OC)c3)C=CC3C(=O)N(C4CCCCC4)C(=O)C32)cc1 (stereo not given)	-0.413 (inactive)	0.06	11.5 (active)	1.74 (inactive)	0.752 (inactive)	0.558 (inactive)	-0.241	-1.55 (inactive)	-1.85 (inactive)	-2.67
CCOC(=O)C1=CC[C@@H](c2ccc(-c3ccc(OCc4ccccc4)cc3)c(OC)c2)N(S(=O)(=O)c2ccc(C)cc2)[C@H]1c1ccccc1	-0.0232 (inactive)	0.404	2.67 (inactive)	1.86 (inactive)	0.487 (inactive)	1.22 (inactive)	-0.533	1.31 (inactive)	0.643 (inactive)	0.429
O=C1O[C@H](c2ccccc2)[C@H](c2ccccc2)N2[C@H]1[C@@H](C(=O)NC[C@H](O)c1ccccc1)[C@]1(C(=O)Nc3ccc(C#CC4(O)CCCCCC4)cc31)[C@H]2c1ccc(OCCO)cc1	3.02 (inactive)	0.0811	3.64 (inactive)	-0.0068 (inactive)	0.226 (inactive)	-1.03 (inactive)	2.78	2.48 (inactive)	0.0727 (inactive)	0.139
CC(C)C[C@@H]1NC(=O)[C@H](CC(C)C)NC(=O)[C@@]23C(=O)N[C@@H](Cc4ccccc4)C2[C@H](C)[C@@]2(C)O[C@H]2C3/C=C/CC/C=C/CNC1=O (stereo not given in full)	-0.239 (inactive)	0.0275	1.7 (inactive)	0.627 (inactive)	1.33 (inactive)	0.575 (inactive)	-0.0044	0.123 (inactive)	0.349 (inactive)	-1.62
CO[C@H]1COC(=O)CC=C[C@H](C)[C@@H](OC)COC(=O)[C@H](Cc2ccccc2)NC(=O)CC=C[C@@H]1C	-0.76 (inactive)	-0.183	-0.235 (inactive)	-0.912 (inactive)	0.959 (inactive)	-2.2 (inactive)	0.659	0.93 (inactive)	-1.49 (inactive)	0.404
COC(=O)c1c(CC[C@@H](CO)NC(=O)N[C@H](Cn2cc(-c3cncn3C)nn2)C(C)C)oc(C(C)=O)c1C(=O)OC	2.49 (inactive)	-0.148	0.88 (inactive)	-0.0063 (inactive)	-0.181 (inactive)	-0.519 (inactive)	2.93	-1.33 (inactive)	0.591 (inactive)	-0.295
CCCCCCc1nc(C2CC2)c(C)c2c1[Si](C(C)C)(C(C)C)OC2	2.16 (inactive)	-0.196	2.89 (inactive)	0.176 (inactive)	-0.162 (inactive)	0.0166 (inactive)	3.38	-0.579 (inactive)	-0.404 (inactive)	-1.38
CC(C)(C)OC(=O)CC[C@]1(C(=O)N2CCCCC2)N=C(c2ccc(OCCCO)cc2)O[C@H]1c1ccccc1	0.978 (inactive)	-0.294	24 (active)	6.24 (inactive)	1.03 (inactive)	-0.186 (inactive)	2.2	-1.41 (inactive)	1.02 (inactive)	0.541
CCOC(=O)[C@H]1C/C=C/C[C@H](C(=O)OCC)C(=O)O[C@H]2[C@@H](OC)O[C@H](CO)[C@@H](OC(=O)Nc3ccc(Br)cc3)[C@@H]2OC1=O	2.32 (inactive)	0.0606	5.41 (inactive)	1.8 (inactive)	-3.28 (inactive)	0.412 (inactive)	1.5	-0.611 (inactive)	-0.759 (inactive)	1.63
NC(=O)NCC#Cc1ccc2c(c1)[C@]1(C(=O)N2)[C@H](c2ccccc2OCCO)N2[C@H](c3ccccc3)[C@H](c3ccccc3)OC(=O)[C@H]2[C@@H]1C(=O)N1CCN(c2ncccn2)CC1	2.11 (inactive)	0.445	3.42 (inactive)	0.449 (inactive)	0.229 (inactive)	-1.44 (inactive)	2.08	1.09 (inactive)	0.958 (inactive)	-0.596
CO[C@H]1O[C@H](CO)[C@@H](OC(=O)Nc2ccccc2)[C@H](OC(=O)Nc2ccc3c(c2)OCO3)[C@@H]1OC(=O)Nc1ccc2c(c1)OCO2	1.44 (inactive)	0.273	9.35 (active)	-0.145 (inactive)	1.78 (inactive)	-2 (inactive)	1.27	0.679 (inactive)	0.0792 (inactive)	-0.922
